# Compound activity from PubChem.
# Shown are actives, neighbours in structure and some others; about 3.1% of the full set was active somewhere.
# SARS 3CLpro inh: SARS-CoV 3CLpro protease inhibition; P0C6X7; recombinant SARS-CoV 3CLpro, quenched FRET peptide cleavage; inhibition, % at 6 µM; actives 0.14% (n = 290,000); AID 1706; in the data active means inhibition above about 12%
# GDH-TPI counter: counter-screen for M. tuberculosis FBA inhibitors: GDH-TPI coupled enzymes; GDH-TPI coupled enzyme counterscreen, NADH absorbance; inhibition, % at 4.8 µM; actives 1.2% (n = 360,000); in the data active means inhibition above about 30%;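 further: 0% = DMSO wells and 100% = wells lacking the enzyme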
# Mtb BioA inh: inhibitors of Mycobacterium tuberculosis BioA enzyme. purified M. tuberculosis BioA enzyme, plate reader. inhibition, % at 9.99 µM. actives 0.096% (n = 360,000). AID 602481; in the data active means inhibition above about 40%; inconclusive means no clear call, values can overlap the other calls
# FadD28 FP inh: inhibitors of Mycobacterium tuberculosis FadD28 bisubstrate binding. actives 0.22% (n = 360,000). inhibition, % at 12.5 µM. FadD28 bisubstrate probe binding, fluorescence polarization; in the data active means inhibition above about 8.5%, passing the limit was not always enough; inconclusive means no clear call, values can overlap the other calls
# Mtb FBA inh: Mtb fructose-bisphosphate aldolase inhibition | actives 2.3% (n = 360,000) | purified M. tuberculosis FBA, fluorescence read-out | inhibition, % at 1 µM | P9WQA3; in the data active means inhibition above about 27%;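 further: 0% = vehicle and 100% = reference inhibitor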
# Target sequence (P9WQA3 whole entry, looked up): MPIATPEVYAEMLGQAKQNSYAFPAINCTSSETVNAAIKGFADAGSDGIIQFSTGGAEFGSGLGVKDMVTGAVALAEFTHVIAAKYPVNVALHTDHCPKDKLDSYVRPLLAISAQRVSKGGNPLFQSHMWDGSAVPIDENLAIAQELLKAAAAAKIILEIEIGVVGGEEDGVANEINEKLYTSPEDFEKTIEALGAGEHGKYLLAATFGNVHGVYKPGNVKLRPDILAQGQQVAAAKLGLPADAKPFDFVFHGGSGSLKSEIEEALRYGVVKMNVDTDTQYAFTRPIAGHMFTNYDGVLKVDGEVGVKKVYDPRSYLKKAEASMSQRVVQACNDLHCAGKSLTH
# * marks the source's active call; other numbers are inactive results; ? = inconclusive; nt = no result shown; + = active, no number.
SMILES,SARS 3CLpro inh,GDH-TPI counter,Mtb BioA inh,FadD28 FP inh,Mtb FBA inh
O=C(COC(=O)c1cc(-c2ccc(Cl)s2)nc2ccccc12)NCc1ccco1,-1,3,nt,-10,16
O=C(O)COc1ccccc1/C=N/NC(=O)c1cc(-c2ccc(F)cc2)nc2ccccc12,9,51*,1,-4,5
C[C@@H](NC(=O)C[C@H]1CC[C@@H](NC(=O)Cc2ccccn2)[C@H](CO)O1)c1ccccc1,nt,nt,-3,nt,nt
CO[C@H]1CN(C)C(=O)c2cc(NC(=O)C3CCCCC3)ccc2OC[C@H](C)NC[C@@H]1C,nt,nt,-4,nt,nt
CC(=O)Nc1ccc2nc(-c3ccc(Br)o3)[nH]c2c1,3,29,nt,-1,3
Cc1sc2ncnc(N3CCC(C(=O)Nc4nnc(SCc5ccccc5F)s4)CC3)c2c1C,nt,0,nt,0,138*
Cc1cc(C(=O)N/N=C/c2sccc2C)no1,0,16,nt,-1,2
Cc1ccc(-c2cc(C(=O)NCc3ccco3)c3ccccc3n2)s1,-2,24,0,-5,113*
COc1cccc2sc(N(CCN(C)C)C(=O)/C=C/c3cccs3)nc12,-5,32*,nt,-3,1
CC=Cc1ccc2n(c1=O)C[C@@H]1[C@@H](CO)[C@H](C(=O)NCCC)[C@H]2N1CCC(F)(F)F (mixture of isomers),nt,nt,-1,nt,nt
CCOC(=O)c1cc(-c2ccccc2)sc1NC(=O)COC,-2,-15,nt,-4,4
CCN(CC)c1ccc(/C=N/NC(=O)Cc2cccs2)c(O)c1,-4,38*,-1,?,0
COC(=O)/C(=N/Nc1ccc(C)cc1)N1CCCc2ccccc21,1,23,nt,0,-1
Cc1noc(C)c1S(=O)(=O)Nc1ccc2c(c1)C(=O)N([C@H](C)CO)C[C@@H](C)[C@H](CN(C)Cc1ccccc1)O2,nt,nt,-1,nt,nt
C[C@H](CO)N1C[C@H](C)[C@H](CN(C)Cc2ccc(Cl)c(Cl)c2)OCCCC[C@H](C)Oc2ccc(NS(=O)(=O)c3ccc(F)cc3)cc2C1=O,nt,nt,-3,nt,nt
CCOC(=O)c1c(-c2ccc(OC)cc2)oc2ccc(OCC(N)=O)cc12,1,-2,0,-1,+
Nc1nnc(CC(=O)N/N=C/c2ccc(-c3ccccc3Cl)o2)s1,0,39*,nt,-8,0
Nc1ccc(Cl)c(Cl)c1,nt,3,-1,2,3
Cc1noc(C)c1S(=O)(=O)Nc1ccc2c(c1)C(=O)N([C@H](C)CO)C[C@@H](C)[C@@H](CN(C)C(=O)CCCN(C)C)OCCCC[C@@H](C)O2,nt,nt,0,nt,nt
O=C1NC(=O)N(c2ccccc2)C(=O)/C1=C/c1coc2ccc(O)cc2c1=O,4,31*,0,-1,-1
COCC(=O)Nc1ccc2c(c1)OC[C@@H](C)N(Cc1cccnc1)C[C@@H](C)[C@@H](OC)CN(C)C2=O,nt,nt,-1,nt,nt
O=[N+]([O-])c1cccc(/C=N/Nc2nccnc2Cl)c1,5,37*,nt,0,1
O=C(C[C@H]1C[C@@H]2c3cc(NC(=O)NC4CCCC4)ccc3O[C@@H]2[C@H](CO)O1)NCc1ccccc1,nt,nt,-1,nt,nt
C[C@@H]1CN([C@H](C)CO)C(=O)c2cc(NC(=O)Nc3ccc(C(F)(F)F)cc3)ccc2O[C@@H]1CN(C)Cc1ccc(C(=O)Nc2ccccc2N)cc1,nt,nt,0,nt,nt
Nc1ccc(Cl)c(-c2nc3ncccc3o2)c1,1,12,0,-3,1
SMILES,SARS 3CLpro inh,GDH-TPI counter,Mtb BioA inh,FadD28 FP inh,Mtb FBA inh
Cc1cccc(NC(=O)Cn2c(=O)oc3cc(S(=O)(=O)N4CCCC4)ccc32)n1,-1,15,3,14*,0
CC(=NCc1cccc(Cl)c1)c1nc(-c2ccco2)oc1O,4,34*,7,-2,-3
CCN(C(=O)COC(=O)c1ccccc1NCCO)C1CCS(=O)(=O)C1 (stereo not given),nt,3,nt,-3,129*
C[C@H]1CN([C@@H](C)CO)C(=O)c2cccc(NC(=O)C3CCOCC3)c2O[C@@H]1CN(C)S(=O)(=O)c1ccccc1,nt,nt,2,nt,nt
COc1ccc(-c2nc(C#N)c(NCCCN(C)C)o2)cc1OC,-2,12,0,-4,+
Cc1ccccc1C1NC(=O)c2ccccc2O1 (stereo not given),-1,14,-1,-2,5
Cc1cc(N2CCN(c3ccccn3)CC2)n2c(nc3ccccc32)c1C#N,-2,6,-1,-3,0
CC(=O)N[C@@H]1CC[C@@H](CCNC(=O)Nc2ccc(C(F)(F)F)cc2)O[C@H]1CO,nt,nt,2,nt,nt
Cc1cccc(S(=O)(=O)Nc2ccc(-c3cn4ccccc4n3)cc2)c1,0,13,2,-1,12
C[C@@H]1CN([C@H](C)CO)C(=O)Cc2cc(NC(=O)Nc3cccc4ccccc34)ccc2O[C@H]1CN(C)S(=O)(=O)c1cn(C)cn1,nt,nt,0,nt,nt
COc1ccc(/C=N/Nc2nnc(-c3ccccc3)c(=O)[nH]2)cc1,-3,35*,0,-1,-4
CC(C)(C)OC(=O)NCCC(=O)N/N=C/c1ccc2ncccc2c1,-1,3,-1,0,2
COC(=O)c1[nH]c2cc(OC)c(OC)cc2c1NC(=O)c1cccc(OC)c1,1,32*,-1,2,-2
CCN(CC)CCCNc1oc(/C=C/c2ccccc2)nc1C#N,3,28,-1,0,+
CCC(=O)N1N=C(c2ccc(NS(=O)(=O)CC)cc2)CC1c1ccc(C)cc1 (stereo not given),3,5,nt,-2,+
Cc1ccc(C(=O)N2CCN(c3ccc(NC(=O)c4cccnc4)cc3)CC2)cc1,3,6,37,0,3
COc1cccc(-c2cc(-c3cccnc3)c(C#N)c(N)n2)c1,0,32*,0,-1,+
C[C@@H]1CCCCO[C@H](CN(C)C(=O)c2ccccc2)[C@H](C)CN([C@@H](C)CO)C(=O)c2cc(NC(=O)CCCCCC(=O)Nc3ccccc3N)ccc2O1,nt,nt,0,nt,nt
CNC[C@H]1Oc2c(NC(=O)Nc3ccc(C(F)(F)F)cc3)cccc2C(=O)N([C@@H](C)CO)C[C@@H]1C,nt,nt,1,nt,nt
COc1cccc(-c2ccc3c(c2)[C@@H]2[C@@H](CCN2Cc2ccccc2OC)[C@@H](CO)N3)c1,nt,nt,11,nt,nt
COc1cc(OC)c(OC)cc1/C=N/NC(=O)c1ccc(=O)n(C)c1,-4,54*,nt,0,-1
CC(=O)N1[C@@H]2c3ccc(-c4cncnc4)c(=O)n3C[C@H]1[C@H](CO)[C@H]2C(=O)NC1Cc2ccccc2C1,nt,nt,3,nt,nt
COC(=O)c1sccc1-c1ccc(C(=O)Nc2cccnc2)o1,-2,34*,1,-3,1
OCCN(CCO)c1cc2c3ccccc3ccc2c2ccccc12,nt,2,nt,-4,131*
CCn1c(=NC(=O)c2ccco2)sc2cccc(F)c21,5,51*,-1,-2,3
CC1CCCCN1Cc1c(O)ccc2c(=O)c(-c3nc4ccccc4s3)c(N)oc12 (stereo not given),1,61*,nt,?,21
